Measurements as given in the supplement of paper PMC6555819.

Assays:
Experiment in all cases: PBM binding z-score (relative to random genomic background probes); higher = stronger binding; sequences stand for … in GC…GCGATTGACAGCGTAGAATGAAGG
[1] = test system: FXR:RXRa (NR concentration 270 nM, RXRa partner concentration 90 nM)
Procedure, shortened: (§1)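 Custom Agilent 4×180K protein-binding microarrays carried double-stranded probes. Their 34-nt variable regions held direct-repeat seeds, single-nucleotide variants, half-site ablations and random human genomic background sequences. Arrays were incubated 1 h with ligand-free nuclear receptor dimers in PBS pH 7.4, 2% milk, 0.02% Triton X-100, 1 mM DTT, 0.2 mg/mL BSA and 0.4 mg/ml salmon testes DNA. Antibodies against each partner (one per run) detected binding, and scanned fluorescence was regression-normalized. Binding z-scores use random background probes as reference.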

[2] = test system: LXRa:RXRa (NR concentration 270 nM, RXRa partner concentration 90 nM)
Procedure, shortened: as §1

[3] = test system: LXRa homodimer (NR concentration 270 nM)
Procedure, shortened: as §1

[4] = test system: LXRb:RXRa (NR concentration 270 nM, RXRa partner concentration 90 nM)
Procedure, shortened: as §1

[5] = test system: LXRb homodimer (NR concentration 270 nM)
Procedure, shortened: as §1

[6] = test system: PPARa:RXRa (NR concentration 270 nM, RXRa partner concentration 90 nM)
Procedure, shortened: as §1

[7] = test system: PPARg:RXRa (NR concentration 180 nM, RXRa partner concentration 90 nM)
Procedure, shortened: as §1

[8] = test system: PPARg:RXRa 270nM:90nM, anti-RXR (NR concentration 270 nM, RXRa partner concentration 90 nM)
Procedure, shortened: as §1

[9] = test system: PPARg:RXRa 30nM:10nM, anti-RXR (NR concentration 30 nM, RXRa partner concentration 10 nM)
Procedure, shortened: as §1

[10] = test system: PPARg:RXRa 90nM:30nM, anti-RXR (NR concentration 90 nM, RXRa partner concentration 30 nM)
Procedure, shortened: as §1

CCGACTGGGGCAGAAAGCTTACCATACCATCCGG
PBM binding z-score [1]: -0.854 | PBM binding z-score [2]: -0.845 | PBM binding z-score [3]: -0.778 | PBM binding z-score [4]: -0.743 | PBM binding z-score [5]: -0.693 | PBM binding z-score [6]: -0.683 | PBM binding z-score [7]: 0.434 | PBM binding z-score [8]: -0.227 | PBM binding z-score [9]: -0.693 | PBM binding z-score [10]: -0.772

ATCGACAGGTCGAAGGTGAGTATACCCACCCGAA
PBM binding z-score [1]: 0.612 | PBM binding z-score [2]: 0.709 | PBM binding z-score [3]: -0.323 | PBM binding z-score [4]: 0.59 | PBM binding z-score [5]: -0.341 | PBM binding z-score [6]: 2.27 | PBM binding z-score [7]: 2.57 | PBM binding z-score [8]: 2.71 | PBM binding z-score [9]: 1.04 | PBM binding z-score [10]: 2.75

CCTAGCGGGCCAGGGTCACTCAAGCATTTCGCTT
PBM binding z-score [1]: 2.02 | PBM binding z-score [2]: 1.7 | PBM binding z-score [3]: -0.501 | PBM binding z-score [4]: 1.75 | PBM binding z-score [5]: -1.09 | PBM binding z-score [6]: 3.22 | PBM binding z-score [7]: 0.585 | PBM binding z-score [8]: 1.45 | PBM binding z-score [9]: -0.704 | PBM binding z-score [10]: 0.334

TCATATAGGTAATACAGGTGAAAGTTGGCATCTA
PBM binding z-score [1]: 1.53 | PBM binding z-score [2]: 1.59 | PBM binding z-score [3]: 0.587 | PBM binding z-score [4]: 1.49 | PBM binding z-score [5]: 0.359 | PBM binding z-score [6]: 2.79 | PBM binding z-score [7]: 3.47 | PBM binding z-score [8]: 4.06 | PBM binding z-score [9]: 4.44 | PBM binding z-score [10]: 4.48

ATCTCTAGGTAAAGATAGTTCAGTAAATGCAAAT
PBM binding z-score [1]: 0.492 | PBM binding z-score [2]: 4.09 | PBM binding z-score [3]: 0.589 | PBM binding z-score [4]: 1.27 | PBM binding z-score [5]: 0.936 | PBM binding z-score [6]: 0.78 | PBM binding z-score [7]: 0.749 | PBM binding z-score [8]: 0.691 | PBM binding z-score [9]: 0.403 | PBM binding z-score [10]: 0.563

AAAACGAGGGCACGCTGAGTTGATAGCAGAGTAG
PBM binding z-score [1]: 0.97 | PBM binding z-score [2]: 0.877 | PBM binding z-score [3]: -0.416 | PBM binding z-score [4]: 0.344 | PBM binding z-score [5]: -0.954 | PBM binding z-score [6]: 2.42 | PBM binding z-score [7]: 2.99 | PBM binding z-score [8]: 2.58 | PBM binding z-score [9]: 0.579 | PBM binding z-score [10]: 1.87

GCTATTAGTTGAAAGGGCAACCAAATGATTCTCG
PBM binding z-score [1]: 0.334 | PBM binding z-score [2]: 0.735 | PBM binding z-score [3]: 0.214 | PBM binding z-score [4]: 0.946 | PBM binding z-score [5]: -0.0517 | PBM binding z-score [6]: 2.45 | PBM binding z-score [7]: 2.73 | PBM binding z-score [8]: 4.6 | PBM binding z-score [9]: 2.34 | PBM binding z-score [10]: 4.39

GCTATCAGGCCATTTGGGTCACTCAATGACGGGC
PBM binding z-score [1]: 0.309 | PBM binding z-score [2]: 0.382 | PBM binding z-score [3]: -0.0509 | PBM binding z-score [4]: 0.286 | PBM binding z-score [5]: 0.109 | PBM binding z-score [6]: 1.73 | PBM binding z-score [7]: 0.893 | PBM binding z-score [8]: 0.805 | PBM binding z-score [9]: -0.227 | PBM binding z-score [10]: 0.276

CCTAGTTGGTCAGGAGGTCACACCCCGGATATGA
PBM binding z-score [1]: 3.53 | PBM binding z-score [2]: 3.05 | PBM binding z-score [3]: 2.07 | PBM binding z-score [4]: 3.15 | PBM binding z-score [5]: 0.855 | PBM binding z-score [6]: 3.98 | PBM binding z-score [7]: 2.86 | PBM binding z-score [8]: 3.57 | PBM binding z-score [9]: 1.05 | PBM binding z-score [10]: 3.09

CCTACTGGGCCATCACGTCATTGATATCAACGTT
PBM binding z-score [1]: -0.11 | PBM binding z-score [2]: -0.114 | PBM binding z-score [3]: -0.158 | PBM binding z-score [4]: 0.0401 | PBM binding z-score [5]: -0.225 | PBM binding z-score [6]: 0.509 | PBM binding z-score [7]: 0.963 | PBM binding z-score [8]: 1.09 | PBM binding z-score [9]: 0.356 | PBM binding z-score [10]: 0.648

GCTATTAGTTGAAAGGGGAACCGAATGATTCTCG
PBM binding z-score [1]: 0.138 | PBM binding z-score [2]: 0.218 | PBM binding z-score [3]: -0.112 | PBM binding z-score [4]: -0.0843 | PBM binding z-score [5]: -0.157 | PBM binding z-score [6]: 0.798 | PBM binding z-score [7]: 1.19 | PBM binding z-score [8]: 3.07 | PBM binding z-score [9]: 1.25 | PBM binding z-score [10]: 2.62

TCTAGCAGGCCAGAGGGTAACTCAAGAGGTACGG
PBM binding z-score [1]: 0.0239 | PBM binding z-score [2]: -0.0819 | PBM binding z-score [3]: -0.636 | PBM binding z-score [4]: -0.399 | PBM binding z-score [5]: -1.36 | PBM binding z-score [6]: 1.15 | PBM binding z-score [7]: 2.11 | PBM binding z-score [8]: 3.56 | PBM binding z-score [9]: 2.38 | PBM binding z-score [10]: 3.26

TTACCAAGGTGAAGGTCGTTGAGCCCTCTGTAGA
PBM binding z-score [1]: 1.3 | PBM binding z-score [2]: 1.24 | PBM binding z-score [3]: -0.339 | PBM binding z-score [4]: 0.883 | PBM binding z-score [5]: -1.13 | PBM binding z-score [6]: 2.65 | PBM binding z-score [7]: 2.83 | PBM binding z-score [8]: 4.43 | PBM binding z-score [9]: 2.31 | PBM binding z-score [10]: 3.92

ATCGAAAGGTCGTGAGGGGAGTATACAGAAAGGC
PBM binding z-score [1]: 5.36 | PBM binding z-score [2]: 4.07 | PBM binding z-score [3]: 0.475 | PBM binding z-score [4]: 3.55 | PBM binding z-score [5]: 1.22 | PBM binding z-score [6]: 5.08 | PBM binding z-score [7]: 3.7 | PBM binding z-score [8]: 4.21 | PBM binding z-score [9]: 1.39 | PBM binding z-score [10]: 3.1

AGTCTAAGTTCAGGACGAGGTAACGTAAAGCACG
PBM binding z-score [1]: 1.61 | PBM binding z-score [2]: 1.56 | PBM binding z-score [3]: 0.288 | PBM binding z-score [4]: 0.821 | PBM binding z-score [5]: -0.194 | PBM binding z-score [6]: 1.82 | PBM binding z-score [7]: 0.831 | PBM binding z-score [8]: 0.749 | PBM binding z-score [9]: 0.345 | PBM binding z-score [10]: 0.385

ACAGACAGGTGAGTGAACGTAACTCAGCTGGACG
PBM binding z-score [1]: -0.265 | PBM binding z-score [2]: -0.366 | PBM binding z-score [3]: -0.561 | PBM binding z-score [4]: -0.436 | PBM binding z-score [5]: -0.532 | PBM binding z-score [6]: -0.0939 | PBM binding z-score [7]: 0.744 | PBM binding z-score [8]: -0.203 | PBM binding z-score [9]: -0.222 | PBM binding z-score [10]: -0.308

CCAGACAGGTGAGAAGGTCACTCAGCCTCGATTA
PBM binding z-score [1]: 2.4 | PBM binding z-score [2]: 2.53 | PBM binding z-score [3]: 0.729 | PBM binding z-score [4]: 2.7 | PBM binding z-score [5]: -0.075 | PBM binding z-score [6]: 3.65 | PBM binding z-score [7]: 2.01 | PBM binding z-score [8]: 3.07 | PBM binding z-score [9]: 0.629 | PBM binding z-score [10]: 1.98

GCTAGTTGGTCAGTTAAAGGTCACACACCGGTCG
PBM binding z-score [1]: 3.58 | PBM binding z-score [2]: 4.58 | PBM binding z-score [3]: 5.75 | PBM binding z-score [4]: 3.98 | PBM binding z-score [5]: 0.905 | PBM binding z-score [6]: 4.23 | PBM binding z-score [7]: 3.18 | PBM binding z-score [8]: 5.17 | PBM binding z-score [9]: 3.67 | PBM binding z-score [10]: 4.95

CGTCAAAGTTCCACTAAGGTAACGTAAAGCACGC
PBM binding z-score [1]: 0.0989 | PBM binding z-score [2]: -0.0438 | PBM binding z-score [3]: -0.0633 | PBM binding z-score [4]: 0.0124 | PBM binding z-score [5]: 0.0274 | PBM binding z-score [6]: 0.268 | PBM binding z-score [7]: 0.459 | PBM binding z-score [8]: 0.573 | PBM binding z-score [9]: -0.0574 | PBM binding z-score [10]: 0.281

AGAATGAGCTTATACGTAGATCAGGGAAGAAAGT
PBM binding z-score [1]: -0.818 | PBM binding z-score [2]: -0.491 | PBM binding z-score [3]: -0.371 | PBM binding z-score [4]: -0.861 | PBM binding z-score [5]: -0.689 | PBM binding z-score [6]: -0.706 | PBM binding z-score [7]: 0.415 | PBM binding z-score [8]: -0.614 | PBM binding z-score [9]: -0.0699 | PBM binding z-score [10]: -0.597

TGAATGAGATTATAAGATCAGGGAACGTTGCAAA
PBM binding z-score [1]: -0.81 | PBM binding z-score [2]: -0.599 | PBM binding z-score [3]: -0.661 | PBM binding z-score [4]: -0.508 | PBM binding z-score [5]: -0.369 | PBM binding z-score [6]: -0.202 | PBM binding z-score [7]: 0.324 | PBM binding z-score [8]: 0.0746 | PBM binding z-score [9]: 0.527 | PBM binding z-score [10]: 0.406

ACTATTTGTTGAGACGAGGGCAACCGATAGGTTG
PBM binding z-score [1]: 0.374 | PBM binding z-score [2]: 0.535 | PBM binding z-score [3]: 0.28 | PBM binding z-score [4]: 0.453 | PBM binding z-score [5]: 0.762 | PBM binding z-score [6]: 0.255 | PBM binding z-score [7]: 0.623 | PBM binding z-score [8]: 0.216 | PBM binding z-score [9]: 0.23 | PBM binding z-score [10]: 0.0132

CCTAGTCGGTCAAGGTCACACACGCTATAGGTAC
PBM binding z-score [1]: 4.93 | PBM binding z-score [2]: 4.51 | PBM binding z-score [3]: 2.64 | PBM binding z-score [4]: 3.94 | PBM binding z-score [5]: 1.16 | PBM binding z-score [6]: 4.61 | PBM binding z-score [7]: 4.76 | PBM binding z-score [8]: 4.67 | PBM binding z-score [9]: 2.13 | PBM binding z-score [10]: 3.88
